Among all 48,000 compounds or so, about 13,000 (27%) showed an effect of 50% or more. This is one part of the list.
Each compound was assayed on Wolbachia pipientis (assay: Anti-Wolbachia Cell-Based Screen). Details: 5 µM.
Assay type: functional
Set-up: scale not given: in the data most compounds retested in dose-response had high values

Structure (SMILES) | Percent Effect [%]
CC(C)(C)c1cn2nc(N3CCCC3Cn3cncn3)sc2n1 (centres undefined) | -4.327
O=C(NC1CCC(N2C(=O)CCC2=O)CC1)c1c[nH]c2ccccc12 (centres undefined) | -1.536
CCC(O)Cn1nc(CCSC)nc1-c1ccc2c(c1)OCCO2 (centres undefined) | -7.02
O=C(NCC(O)c1ccsc1)c1sccc1OC(F)F (centres undefined) | -10.31
O=C(Nc1cccnc1)C1=Cc2ccccc2OC1 | 18.82
CO[C@@H]1CN(c2ccccc2)S(=O)(=O)[C@@]12CCN(C(C)=O)C2 | 94.97
COCC(=O)NCc1cc(=O)n2c(n1)CN(CC1CC1)CCC2.O=C(O)C(F)(F)F | 83.83
Cc1cc(C(=O)N2CCCC2)ccc1NCCOCC(F)(F)F | -22.68
Cc1nc(-c2ccc(F)cc2)nc2c1CCN(C(=O)CN(C)C)CC2 | 3.588
Cc1nc(CN2CCCC(N(C)c3ccc(C#N)cn3)C2)no1 (centres undefined) | 1.567
Cc1ncc(S(C)(=O)=O)c(N2Cc3ccccc3C2)n1 | 20.01
Cc1nc(CN2Cc3nccn3CC(COCC3CC3)C2)cs1.O=C(O)C(F)(F)F (centres undefined) | -7.932
Cc1nc(CN2CCN(C(=O)c3sccc3C3CC3)CC2)cs1 | -3.645
O=S1(=O)C[C@@H]2[C@H](C1)N(Cc1ncc[nH]1)CCN2CCCc1ccccc1 | 97.44
CCOc1ncccc1C(=O)N1CCCC(n2nc(C)nc2C)C1 (centres undefined) | -3.094
Cc1ccc(C2(CN3CCCC3)CCNCC2)nc1 | 5.469
COCCn1cncc1CN1CCCC(C)(c2ccccc2)C1 (centres undefined) | -12.89
COCc1ccccc1C(=O)N1CCN(C2=NCC(C)(C)S2)CC1 | -20.33
O=C(c1cc[nH]n1)N1CCc2c(nc(N3CCCCC3)[nH]c2=O)C1 | 120.1
Cc1ccc(N2CCCC3(CCCC(=O)N3)C2)nn1.O=C(O)C(F)(F)F (centres undefined) | -15.09
CS(=O)(=O)N1CCC2(COCc3cnc(-c4ccccc4)nc32)C1 (centres undefined) | 3.211
CCN(C(=O)C1CC1)C(c1cccnc1)c1ccc2c(c1)CCO2 (centres undefined) | -9.628
O=C(CCOc1ccccc1F)N1CCCC1Cn1cccn1 (centres undefined) | 123.4
O=C(O)c1ccccc1C1CCN(Cc2ccc(-c3cc[nH]n3)o2)C1 (centres undefined) | 111.1
Clc1cnccc1NCc1cccc(COC2CCOCC2)c1 | -32.94
Cc1nsc(N2CCN(CC(=O)NCc3cccnc3)CC2)n1 | 1.2
N[C@@H]1CCN(Cc2cccc(N3CCOCC3)c2)C[C@H]1O | -37.83
CN1CC[C@H](N(C)Cc2ccccc2)C[C@H](O)C1 | 67.42
CC(C)c1ncc(CN2C[C@@H](CN3CCCC3)[C@@H](CO)C2)cn1 | -18.71

— ChEMBL document CHEMBL3988442, “University of Dundee, Small-Polar-MMV Screening Library” (2021)
